# High-throughput results as filed in PubChem BioAssay.
# TEAD-YAP inh – TEAD-YAP interaction inhibition; HEK-TIYL cells, TEAD-Gal4/YAP UAS-luciferase luminescence; inhibition, % at 9.12 µM; 1.4% of 640,000 active; AID 1259422; in the data active = inhibition above about 32%;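 note: 0% = median of test compound wells and 100% = reference inhibitor wells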
# FBW7 act – activators of human E3 ligase FBW7 | Q969H0 | AlphaScreen FBW7–phospho-cyclin E peptide binding, activator screen | normalized activity (activation), % at 26.1 µM | 0.13% of 650,000 active; in the data active = normalized activity above about 1.9%;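 note: purified mutant Fbw7 with reduced substrate affinity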
# Target sequence (Q969H0 whole entry, looked up): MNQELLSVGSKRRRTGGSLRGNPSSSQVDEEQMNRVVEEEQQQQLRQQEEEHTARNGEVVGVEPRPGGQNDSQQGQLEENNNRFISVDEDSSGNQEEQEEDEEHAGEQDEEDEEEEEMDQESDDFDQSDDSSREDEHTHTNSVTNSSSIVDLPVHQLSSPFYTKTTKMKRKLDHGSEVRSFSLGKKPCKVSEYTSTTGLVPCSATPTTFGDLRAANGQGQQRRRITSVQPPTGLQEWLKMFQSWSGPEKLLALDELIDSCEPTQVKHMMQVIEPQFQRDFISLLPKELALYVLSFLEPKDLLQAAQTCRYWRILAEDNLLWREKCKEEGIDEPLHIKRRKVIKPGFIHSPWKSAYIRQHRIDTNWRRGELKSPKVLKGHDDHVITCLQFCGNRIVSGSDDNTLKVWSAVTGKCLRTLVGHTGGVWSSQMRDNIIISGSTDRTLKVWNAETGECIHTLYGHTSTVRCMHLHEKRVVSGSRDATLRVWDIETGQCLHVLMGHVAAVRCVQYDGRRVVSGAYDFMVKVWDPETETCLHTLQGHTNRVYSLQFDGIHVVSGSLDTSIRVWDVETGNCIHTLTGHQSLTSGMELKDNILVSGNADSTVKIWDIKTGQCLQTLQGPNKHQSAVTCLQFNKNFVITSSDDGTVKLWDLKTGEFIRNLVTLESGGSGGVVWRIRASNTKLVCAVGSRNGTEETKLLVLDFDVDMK
# MITF primary – human MITF inhibition, primary screen; O75030; AlphaScreen MITF homodimerization, bead proximity signal; inhibition, % at 2.6 µM; 0.91% of 650,000 active; AID 1259374; in the data active = inhibition above about 50%;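 note: 0% = vehicle wells with protein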
# GPR151 ag – activators of human GPR151; 1% of 650,000 active; PathHunter beta-arrestin GPR151 cells, luminescence; Q8TDV0; activation, % at 11.2 µM; in the data active = activation above about 4.9%;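 note: 0% = median of compound wells and 100% = cells with positive control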
# MITF confirm – confirmation of human MITF inhibitors | inhibition, % at 2.6 µM | AID 1259372 | AlphaScreen MITF homodimerization, biotin/His-MITF beads | 16% of 4,700 active | shares compounds with MITF primary;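 active = inhibition above a cutoff derived from the DMSO control wells, cut at about 28% in these data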;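 note: 0% = MITF dimer wells with DMSO only; inhibitors lower the bead chemiluminescence by keeping MITF from dimerizing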
# AlphaScreen DR – optically interferes with AlphaScreen signal in dose response; shares compounds with MITF primary; AlphaScreen optical interference counterscreen, cell-free; 6% of 480 active; AID 1259373; IC50, µM; call rule not given here
# AlphaScreen intf2 – AlphaScreen optical interference, counter-screen; shares compounds with MITF primary; LysRS AlphaScreen counterscreen, signal interference, triplicate; inhibition, % at 2.6 µM; 7.6% of 4,700 active; AID 1259376;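 active = inhibition above a cutoff derived from the DMSO control wells, cut at about 30% in these data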
# Active calls of the source: *; · = no result shown. Compounds with a hit are over-represented: about 3.4% of the library has one in this group of screens.
SMILES,TEAD-YAP inh,FBW7 act,MITF primary,GPR151 ag,MITF confirm,AlphaScreen intf2,others
CN(C)CCNC(=S)Nc1cc(Cl)ccc1C#N,-3.9,0.1,-4.0,0.1,·,·,
CCOc1cc(CN2CCN(Cc3ccccc3F)CC2)ccc1OC,-7.4,0.1,65.4*,-1.0,-15.2,-1.9,
O=C(c1cccc(F)c1)N1CCN(CC2CC3C=CC2C3)CC1 (stereo not drawn),-6.3,0.0,57.9*,-0.2,-22.5,3.6,
CC(C)c1nc2ccccc2c2nn(CC(=O)NC3CC3)c(=O)n12,-4.1,-0.1,10.4,0.2,·,·,
O=C(c1cccnc1)N1CCN(Cc2cccc(F)c2)CC1,9.8,0.0,75.1*,-1.4,15.2,11.8,
COc1ccc(NC(=O)C2C3C=CC4(O3)C2C(=O)N(CCN2CCOCC2)C4C(=O)NC2CCCCC2)cc1 (stereo not drawn),7.5,0.0,-7.6,-0.9,·,·,
O=C(Nc1ccc(NC(=O)c2cc3ccccc3o2)cc1)c1ccc(Br)cc1,7.0,0.1,13.1,1.9,·,·,
Cc1noc(CNC(=O)c2ccc(F)c(F)c2)n1,3.8,0.1,4.5,0.0,·,·,
O=C(c1ccc(F)cc1)N1CCNCc2ccccc21,-8.0,0.2,18.8,0.3,·,·,
O=C1c2ccccc2C(=O)N1CCS(=O)(=O)OCC(F)(F)C(F)F,-4.7,0.1,1.5,-0.2,·,·,
Cc1ccccc1CN1CCN(C(=O)CCC2CCCC2)CC1,10.5,0.2,53.3*,0.2,-8.0,-1.3,
c1cc2c(cc1Cc1nn[nH]n1)OCO2,1.2,-0.2,66.2*,1.4,4.2,-1.8,
CC(C)c1ccc(OCCOCCN2CCN(C)CC2)cc1,-2.9,-0.2,58.6*,-1.8,10.6,31.1*,
O=C(c1cccnc1)N1CCN(Cc2ccccc2C(F)(F)F)CC1,-1.5,-0.1,53.0*,3.4,-0.7,-2.5,
O=C(/C=C/c1cccc([N+](=O)[O-])c1)NC(=S)Nc1ccccc1C(=O)O,1.4,-0.3,86.0*,3.4,-11.0,1.1,
O=C(O)CCCC[C@@H]1SC[C@@H]2NC(=O)N[C@@H]21,·,-0.6,121.6*,-0.2,123.9*,100.3*,
N#C/C(=C(/O)COC(=O)c1cc2c(s1)CCC2)c1nc2ccccc2[nH]1,9.5,-0.1,86.6*,-0.5,81.8*,3.1,AlphaScreen DR=>7.1
CCN1CCc2c(sc(NC(=S)NC(=O)/C=C/c3ccco3)c2C(N)=O)C1,-13.5,-0.5,77.5*,1.5,78.9*,3.2,AlphaScreen DR=>6.48
O=C(NCc1ccccc1)c1ccc(-c2ccc(N3CCOCC3)nc2)s1,11.1,0.2,11.8,-0.2,·,·,
COc1cccc(OC)c1OCCCCN1CCCC1,5.8,0.5,52.5*,-0.2,-7.8,-10.4,
Cc1ccc(C(C)CCN2CCC(C3(CCc4ccccc4)NC(=O)NC3=O)CC2)o1 (stereo not drawn),-6.3,-0.2,0.8,-0.1,·,·,
O=C(NCc1cccnc1)c1ccc(N2CCC(NC3Cc4ccccc4C3)CC2)cc1,1.1,0.0,3.8,0.8,·,·,
COc1ccc(CN2CCN(CCOc3ccc([N+](=O)[O-])c(C)c3)CC2)c(OC)c1OC,5.8,0.0,82.5*,0.2,-2.2,8.6,
Cc1ccsc1CN1CCC(N2CCC(C(=O)N3CCOCC3)CC2)CC1,-0.5,-0.1,-3.8,1.7,·,·,
O=C(N/N=C\c1ccccc1[N+](=O)[O-])c1[nH]nc2c1CCc1ccccc1-2,-22.5,0.0,1.9,1.7,·,·,
SMILES,TEAD-YAP inh,FBW7 act,MITF primary,GPR151 ag,MITF confirm,AlphaScreen intf2,others
COC(c1ccccc1)c1nnc(CCC(=O)NCc2cccc(C(F)(F)F)c2)o1 (stereo not drawn),1.1,0.1,7.1,0.6,·,·,
COc1cc(CN2CCN(C3CCCC3)CC2)cc(OC)c1OC,10.8,0.1,64.6*,3.1,28.1*,21.2,AlphaScreen DR=>6.48
c1ccc(CN2CCC(NCc3cccnc3)CC2)cc1,-11.3,0.0,70.3*,-0.6,5.6,11.4,
CCOC(=O)c1cc[n+](CC(=O)c2cccc([N+](=O)[O-])c2)cc1,5.5,0.0,4.4,-2.3,·,·,
COc1ccc(Cl)cc1NC(=O)Cn1nc2n(C)c3ccccc3n2c(=O)c1=O,3.6,0.5,-1.1,-0.4,·,·,
O=C(c1cc2cc([N+](=O)[O-])ccc2s1)N1CCc2ccccc21,-14.3,-0.1,13.2,2.9,·,·,
CC(C)Oc1cccc(C(=O)C2CCCN(S(=O)(=O)c3cccs3)C2)c1 (stereo not drawn),-3.8,-0.1,-8.0,0.1,·,·,
COc1cc(OC)cc(C(=O)N2CCN(Cc3ccccc3[N+](=O)[O-])CC2)c1,7.2,-0.3,61.0*,-1.8,-3.6,9.3,
CCOc1cc(/C=C2\C(=O)N(c3ccccc3)N=C2C)cc(Cl)c1O,-1.6,-0.9,30.6,-0.9,·,·,
Cn1c(-c2ccc(F)cc2)cnc1NCc1cccc([N+](=O)[O-])c1,-1.8,0.2,58.8*,-0.1,-4.2,-4.5,
